# Reference: PubChem BioAssay
# The source made the active and inactive calls.
# Assay: MM1S myeloma cell viability, profiling panel, resazurin fluorescence, basal, 24 h, PK04 Diversity Set (AID 1174);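 also: MM1S multiple myeloma cell line; test concentration not given here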
# Conditions: higher = more signal, called active from +8 up or from −8 down
row,SMILES,z-score
1,CC1CC/C=C\[C@H]2OC34C=CCN(c5ccc6ccccc6c5)C(=O)[C@H]3N(CCCCCO)C(=O)[C@@H]4C2C(=O)O1 (stereo not given in full),-0.634 (inactive)
2,CN1C(=O)C2C=CC(C(O)C(C)(C)C)N(Nc3ccccc3)C2C1=O (stereo not given),-0.281 (inactive)
3,Cc1ccc(S[C@]2(C(=O)NCCCN(C)C)CC(=O)N(Cc3ccccc3)[C@@H]2c2ccc(CO)cc2)cc1,0.833 (inactive)
4,O=C1O[C@H](c2ccccc2)[C@H](c2ccccc2)N2[C@H]1[C@@H](C(=O)NC[C@H](O)c1ccccc1)[C@]1(C(=O)Nc3ccc(C#CC4=CCCCC4)cc31)[C@H]2c1ccc(O)cc1,-1.78 (inactive)
5,O=C(CS)NCCCCCNC(=O)[C@H]1C[C@H]2C(=O)N[C@@H](Cc3ccccc3)C(=O)N2[C@H]1c1cccc(OCCO)c1,0.782 (inactive)
6,CCCC[C@H]1OB(O)C[C@H]2C1=C(COc1ccccc1)C[C@H]1C(=O)N(Cc3ccccc3)C(=O)[C@H]12,0.804 (inactive)
7,O=c1cccc(-c2cccc3ccccc23)o1,-0.0171 (inactive)
8,CCCCCN1CC=CC23O[C@@H]4C=CCCOC(=O)C4[C@H]2C(=O)N(CCCO)[C@@H]3C1=O (stereo not given in full),0.435 (inactive)
9,CS(=O)(=O)CCOC(=O)C1=CC(c2ccc(CO)cc2)=CC(c2cccs2)N(Cc2cccc(OC(F)(F)F)c2)C=C1C(=O)OCCS(C)(=O)=O (stereo not given),-2.98 (inactive)
10,C#C[C@H](O[Si](C#CCCCCCC)(C(C)C)C(C)C)c1ccccc1,0.221 (inactive)
11,COc1ccc([Si](C)(C)[C@@H]2[C@@H](CCO)O[C@]3(C(=O)N(Cc4ccccc4)c4ccc(N(C=O)c5ccccc5)cc43)[C@H]2C)cc1,-1.54 (inactive)
12,C=C(COC)C(=O)CC[C@H](OC(=O)c1cccnc1)c1ccccc1OCCO,-3.06 (inactive)
13,C=CCC(OC(C)=O)[C@@H]1[C@@H](N(Cc2cc3ccccc3o2)C(=O)c2ccc(C)cc2)c2cc(OCCCO)ccc2N1C(=O)c1ccc(-c2ccccc2)cc1 (stereo not given in full),-0.0884 (inactive)
14,NC(=O)[C@]1(Cc2ccccc2)N=C(c2ccc(OCCCO)cc2)O[C@@H]1c1ccccc1,-1.02 (inactive)
15,[N-]=[N+]=NCc1ccccc1C[C@]1(C(=O)NCCN2CCOCC2)N=C(c2ccc(OCCCO)cc2)O[C@H]1c1ccccc1CN=[N+]=[N-],0.836 (inactive)
16,CCOC(=O)C1=CC[C@@H](c2cccc(Cl)c2)N(S(=O)(=O)c2ccc(C)cc2)[C@H]1c1ccc(C#N)cc1,-0.39 (inactive)
17,O=c1cccc(-c2ccccc2)o1,0.0841 (inactive)
18,CC(=O)NCCCC[C@@H]1NC(=O)[C@@H]2C[C@H](C(=O)NCc3ccc(F)cc3)[C@H](c3ccc(O)cc3)N2C1=O,-0.276 (inactive)
19,O=C1OCCC=C[C@H]2OC34C=CCN(c5ccc6ccccc6c5)C(=O)[C@H]3N(CCCCCCO)C(=O)[C@@H]4C12 (stereo not given in full),-0.0449 (inactive)
20,O=C1OCCC/C=C\[C@H]2OC34C=CCN(Cn5nnc6ccccc65)C(=O)[C@H]3N(CCCO)C(=O)[C@@H]4C12 (stereo not given in full),0.42 (inactive)
21,CC(C)OC(=O)C1=CCC(c2cccc(Cl)c2)O1 (stereo not given),0.242 (inactive)
22,O=C1[C@H]2C=C(Br)[C@H](C[C@@H]2OCCOCCO)[C@@]12CO2,-0.478 (inactive)
23,O=c1cccc(-c2ccc3ccccc3c2)o1,0.2 (inactive)
24,CCCCCCCCCCC(O)C1C=CC2C(=O)N(c3ccccc3)C(=O)C2N1Nc1ccc([N+](=O)[O-])cc1 (stereo not given),-0.0843 (inactive)
25,CN1C(=O)C2C=CC(C(O)c3ccccc3)N(NC(=O)OC(C)(C)C)C2C1=O (stereo not given),-0.749 (inactive)
26,CN(C)CCCC[C@@H]1NC(=O)[C@@H]2C[C@H](C(=O)NCCCCCCN)[C@H](c3ccc(O)cc3)N2C1=O,0.427 (inactive)
27,CCOC(=O)C[C@H]1[C@H](OC(=O)c2cc3ccccc3oc2=O)[C@@H](NC(=O)c2ccc3ccccc3c2)c2cc(OCCCO)ccc2N1C(=O)c1ccccc1,-0.382 (inactive)
28,COc1ccc([Si](C)(C)[C@@H]2[C@@H](CCO)O[C@]3(C(=O)N(Cc4ccc(N5C(=O)c6cccc7cccc5c67)cc4)c4ccccc43)[C@H]2C)cc1,-0.898 (inactive)
29,O=C(NCC(O)CO)[C@@]1(Cc2ccccc2)COC(c2ccc(OCCCO)cc2)=N1 (stereo not given in full),-0.322 (inactive)
30,CC(C)(C)OC(=O)CC[C@]1(C(=O)NCC(O)CO)N=C(c2ccc(OCCCO)cc2)O[C@H]1c1ccccc1CN=[N+]=[N-] (stereo not given in full),-0.918 (inactive)
